# Measured values published in the supplement of paper PMC4466140.
# Target: AgAbp1
# Assay: SPOT peptide array binding signal intensity (averaged, normalized) (arbitrary units (background-subtracted, floor 0; scale differs between SH3 domains)); higher = stronger binding of the SH3 domain to the peptide
# How it was run: (§1)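 E. coli BL21(DE3) was used to express GST-fused SH3 domains from four yeast species, which were then purified on glutathione Sepharose. These were incubated at 10 μg/ml in TBS-based blocking buffer overnight at 4°C on cellulose membranes carrying synthetic 15-mer peptides, in which cysteines were replaced by serines. Binding signal is the replicate average of normalized, background-subtracted spot intensity, in arbitrary units that differ between domains.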
row,Binder,SPOT peptide array binding signal intensity
1,TKHKAPPPPPPTAET,1

# Target: AgBbc1
# Assay: as above
# How it was run: as §1
row,Binder,SPOT peptide array binding signal intensity
1,TKHKAPPPPPPTAET,≤ 0

# Target: AgBem1-D1
# Assay: as above
# How it was run: as §1
row,Binder,SPOT peptide array binding signal intensity
1,TKHKAPPPPPPTAET,≤ 0

# Target: AgBzz1-D1
# Assay: as above
# How it was run: as §1
row,Binder,SPOT peptide array binding signal intensity
1,TKHKAPPPPPPTAET,2000

# Target: AgBzz1-D2
# Assay: as above
# How it was run: as §1
row,Binder,SPOT peptide array binding signal intensity
1,TKHKAPPPPPPTAET,338

# Target: AgCyk3
# Assay: as above
# How it was run: as §1
row,Binder,SPOT peptide array binding signal intensity
1,TKHKAPPPPPPTAET,≤ 0

# Target: AgFus1
# Assay: as above
# How it was run: as §1
row,Binder,SPOT peptide array binding signal intensity
1,TKHKAPPPPPPTAET,≤ 0

# Target: AgHof1
# Assay: as above
# How it was run: as §1
row,Binder,SPOT peptide array binding signal intensity
1,TKHKAPPPPPPTAET,≤ 0

# Target: AgHse1
# Assay: as above
# How it was run: as §1
row,Binder,SPOT peptide array binding signal intensity
1,TKHKAPPPPPPTAET,4

# Target: AgLsb1
# Assay: as above
# How it was run: as §1
row,Binder,SPOT peptide array binding signal intensity
1,TKHKAPPPPPPTAET,≤ 0

# Target: AgLsb4
# Assay: as above
# How it was run: as §1
row,Binder,SPOT peptide array binding signal intensity
1,TKHKAPPPPPPTAET,≤ 0

# Target: AgMyo5
# Assay: as above
# How it was run: as §1
row,Binder,SPOT peptide array binding signal intensity
1,TKHKAPPPPPPTAET,21.8

# Target: AgNbp2
# Assay: as above
# How it was run: as §1
row,Binder,SPOT peptide array binding signal intensity
1,TKHKAPPPPPPTAET,39.5

# Target: AgRvs167
# Assay: as above
# How it was run: as §1
row,Binder,SPOT peptide array binding signal intensity
1,TKHKAPPPPPPTAET,4

# Target: AgSho1
# Assay: as above
# How it was run: as §1
row,Binder,SPOT peptide array binding signal intensity
1,TKHKAPPPPPPTAET,≤ 0

# Target: AgSla1-D1-D2
# Assay: as above
# How it was run: as §1
row,Binder,SPOT peptide array binding signal intensity
1,TKHKAPPPPPPTAET,3

# Target: AgSla1-D3
# Assay: as above
# How it was run: as §1
row,Binder,SPOT peptide array binding signal intensity
1,TKHKAPPPPPPTAET,774

# Target: CaAbp1-D1
# Assay: as above
# How it was run: as §1
row,Binder,SPOT peptide array binding signal intensity
1,TKHKAPPPPPPTAET,12

# Target: CaAbp1-D2
# Assay: as above
# How it was run: as §1
row,Binder,SPOT peptide array binding signal intensity
1,TKHKAPPPPPPTAET,≤ 0

# Target: CaBbc1
# Assay: as above
# How it was run: as §1
row,Binder,SPOT peptide array binding signal intensity
1,TKHKAPPPPPPTAET,≤ 0

# Target: CaBem1-D1
# Assay: as above
# How it was run: as §1
row,Binder,SPOT peptide array binding signal intensity
1,TKHKAPPPPPPTAET,42.5

# Target: CaBzz1-D1
# Assay: as above
# How it was run: as §1
row,Binder,SPOT peptide array binding signal intensity
1,TKHKAPPPPPPTAET,4620

# Target: CaBzz1-D2
# Assay: as above
# How it was run: as §1
row,Binder,SPOT peptide array binding signal intensity
1,TKHKAPPPPPPTAET,3490

# Target: CaCyk3
# Assay: as above
# How it was run: as §1
row,Binder,SPOT peptide array binding signal intensity
1,TKHKAPPPPPPTAET,1

# Target: CaFus1
# Assay: as above
# How it was run: as §1
row,Binder,SPOT peptide array binding signal intensity
1,TKHKAPPPPPPTAET,4.5

# Target: CaHof1
# Assay: as above
# How it was run: as §1
row,Binder,SPOT peptide array binding signal intensity
1,TKHKAPPPPPPTAET,1

# Target: CaHse1
# Assay: as above
# How it was run: as §1
row,Binder,SPOT peptide array binding signal intensity
1,TKHKAPPPPPPTAET,5.5

# Target: CaLsb1
# Assay: as above
# How it was run: as §1
row,Binder,SPOT peptide array binding signal intensity
1,TKHKAPPPPPPTAET,≤ 0

# Target: CaLsb4
# Assay: as above
# How it was run: as §1
row,Binder,SPOT peptide array binding signal intensity
1,TKHKAPPPPPPTAET,≤ 0

# Target: CaMyo5
# Assay: as above
# How it was run: as §1
row,Binder,SPOT peptide array binding signal intensity
1,TKHKAPPPPPPTAET,0.25

# Target: CaNbp2
# Assay: as above
# How it was run: as §1
row,Binder,SPOT peptide array binding signal intensity
1,TKHKAPPPPPPTAET,≤ 0

# Target: CaRvs167
# Assay: as above
# How it was run: as §1
row,Binder,SPOT peptide array binding signal intensity
1,TKHKAPPPPPPTAET,≤ 0

# Target: CaRvs167-3
# Assay: as above
# How it was run: as §1
row,Binder,SPOT peptide array binding signal intensity
1,TKHKAPPPPPPTAET,4

# Target: CaSho1
# Assay: as above
# How it was run: as §1
row,Binder,SPOT peptide array binding signal intensity
1,TKHKAPPPPPPTAET,≤ 0

# Target: CaSla1-D1-D2
# Assay: as above
# How it was run: as §1
row,Binder,SPOT peptide array binding signal intensity
1,TKHKAPPPPPPTAET,6.5

# Target: CaSla1-D3
# Assay: as above
# How it was run: as §1
row,Binder,SPOT peptide array binding signal intensity
1,TKHKAPPPPPPTAET,≤ 0

# Target: ScAbp1
# Assay: as above
# How it was run: as §1
row,Binder,SPOT peptide array binding signal intensity
1,TKHKAPPPPPPTAET,1.5

# Target: ScBbc1
# Assay: as above
# How it was run: as §1
row,Binder,SPOT peptide array binding signal intensity
1,TKHKAPPPPPPTAET,≤ 0

# Target: ScBem1-D1
# Assay: as above
# How it was run: as §1
row,Binder,SPOT peptide array binding signal intensity
1,TKHKAPPPPPPTAET,3

# Target: ScBzz1-D1
# Assay: as above
# How it was run: as §1
row,Binder,SPOT peptide array binding signal intensity
1,TKHKAPPPPPPTAET,5910

# Target: ScBzz1-D2
# Assay: as above
# How it was run: as §1
row,Binder,SPOT peptide array binding signal intensity
1,TKHKAPPPPPPTAET,5

# Target: ScCyk3
# Assay: as above
# How it was run: as §1
row,Binder,SPOT peptide array binding signal intensity
1,TKHKAPPPPPPTAET,≤ 0

# Target: ScFus1
# Assay: as above
# How it was run: as §1
row,Binder,SPOT peptide array binding signal intensity
1,TKHKAPPPPPPTAET,18

# Target: ScHof1
# Assay: as above
# How it was run: as §1
row,Binder,SPOT peptide array binding signal intensity
1,TKHKAPPPPPPTAET,≤ 0

# Target: ScHse1
# Assay: as above
# How it was run: as §1
row,Binder,SPOT peptide array binding signal intensity
1,TKHKAPPPPPPTAET,≤ 0

# Target: ScLsb1
# Assay: as above
# How it was run: as §1
row,Binder,SPOT peptide array binding signal intensity
1,TKHKAPPPPPPTAET,0.25

# Target: ScLsb2
# Assay: as above
# How it was run: as §1
row,Binder,SPOT peptide array binding signal intensity
1,TKHKAPPPPPPTAET,≤ 0

# Target: ScLsb3
# Assay: as above
# How it was run: as §1
row,Binder,SPOT peptide array binding signal intensity
1,TKHKAPPPPPPTAET,≤ 0

# Target: ScLsb4
# Assay: as above
# How it was run: as §1
row,Binder,SPOT peptide array binding signal intensity
1,TKHKAPPPPPPTAET,≤ 0

# Target: ScMyo3
# Assay: as above
# How it was run: as §1
row,Binder,SPOT peptide array binding signal intensity
1,TKHKAPPPPPPTAET,160

# Target: ScMyo5
# Assay: as above
# How it was run: as §1
row,Binder,SPOT peptide array binding signal intensity
1,TKHKAPPPPPPTAET,112

# Target: ScNbp2
# Assay: as above
# How it was run: as §1
row,Binder,SPOT peptide array binding signal intensity
1,TKHKAPPPPPPTAET,3.5

# Target: ScPex13
# Assay: as above
# How it was run: as §1
row,Binder,SPOT peptide array binding signal intensity
1,TKHKAPPPPPPTAET,0.75

# Target: ScRvs167
# Assay: as above
# How it was run: as §1
row,Binder,SPOT peptide array binding signal intensity
1,TKHKAPPPPPPTAET,1.5

# Target: ScSho1
# Assay: as above
# How it was run: as §1
row,Binder,SPOT peptide array binding signal intensity
1,TKHKAPPPPPPTAET,2.5

# Target: ScSla1-D1-D2
# Assay: as above
# How it was run: as §1
row,Binder,SPOT peptide array binding signal intensity
1,TKHKAPPPPPPTAET,≤ 0

# Target: ScSla1-D3
# Assay: as above
# How it was run: as §1
row,Binder,SPOT peptide array binding signal intensity
1,TKHKAPPPPPPTAET,4

# Target: SpAbp1-D1
# Assay: as above
# How it was run: as §1
row,Binder,SPOT peptide array binding signal intensity
1,TKHKAPPPPPPTAET,≤ 0

# Target: SpBbc1
# Assay: as above
# How it was run: as §1
row,Binder,SPOT peptide array binding signal intensity
1,TKHKAPPPPPPTAET,2

# Target: SpBzz1-D1
# Assay: as above
# How it was run: as §1
row,Binder,SPOT peptide array binding signal intensity
1,TKHKAPPPPPPTAET,240

# Target: SpBzz1-D2
# Assay: as above
# How it was run: as §1
row,Binder,SPOT peptide array binding signal intensity
1,TKHKAPPPPPPTAET,6.25

# Target: SpCyk3
# Assay: as above
# How it was run: as §1
row,Binder,SPOT peptide array binding signal intensity
1,TKHKAPPPPPPTAET,0.5

# Target: SpHof1
# Assay: as above
# How it was run: as §1
row,Binder,SPOT peptide array binding signal intensity
1,TKHKAPPPPPPTAET,1

# Target: SpHof1-2
# Assay: as above
# How it was run: as §1
row,Binder,SPOT peptide array binding signal intensity
1,TKHKAPPPPPPTAET,≤ 0

# Target: SpHof1-3
# Assay: as above
# How it was run: as §1
row,Binder,SPOT peptide array binding signal intensity
1,TKHKAPPPPPPTAET,≤ 0

# Target: SpHse1
# Assay: as above
# How it was run: as §1
row,Binder,SPOT peptide array binding signal intensity
1,TKHKAPPPPPPTAET,≤ 0

# Target: SpLsb1
# Assay: as above
# How it was run: as §1
row,Binder,SPOT peptide array binding signal intensity
1,TKHKAPPPPPPTAET,0.5

# Target: SpLsb4
# Assay: as above
# How it was run: as §1
row,Binder,SPOT peptide array binding signal intensity
1,TKHKAPPPPPPTAET,≤ 0

# Target: SpMyo1
# Assay: as above
# How it was run: as §1
row,Binder,SPOT peptide array binding signal intensity
1,TKHKAPPPPPPTAET,215

# Target: SpNbp2
# Assay: as above
# How it was run: as §1
row,Binder,SPOT peptide array binding signal intensity
1,TKHKAPPPPPPTAET,14.5

# Target: SpPex13
# Assay: as above
# How it was run: as §1
row,Binder,SPOT peptide array binding signal intensity
1,TKHKAPPPPPPTAET,≤ 0

# Target: SpRvs167
# Assay: as above
# How it was run: as §1
row,Binder,SPOT peptide array binding signal intensity
1,TKHKAPPPPPPTAET,≤ 0

# Target: SpSla1-D1-D2
# Assay: as above
# How it was run: as §1
row,Binder,SPOT peptide array binding signal intensity
1,TKHKAPPPPPPTAET,2

# Target: SpSla1-D3
# Assay: as above
# How it was run: as §1
row,Binder,SPOT peptide array binding signal intensity
1,TKHKAPPPPPPTAET,1
